High-throughput results as filed in PubChem BioAssay.
PLK1 PBD inh: qHTS for Inhibitors of PLK1-PDB (polo-like kinase 1 - polo-box domain): Primary Screen | Serine/threonine-protein kinase PLK1 (Homo sapiens), P53350 | Plk1 PBD binding of FITC phosphopeptide, fluorescence polarization | Potency, µM, for the others: max response, negative = inhibition, hits mostly inhibitors | 360,000 compounds, 2.8% hits | AID 720504, 2013; also: series mostly up to about 57 µM; nearly all actives have a fitted effect of over 65% in size
KAT2A inh: qHTS Assay for Inhibitors of GCN5L2. Histone acetyltransferase KAT2A (Homo sapiens), Q92830. GCN5L2 HAT assay, ThioGlo1 CoA-SH fluorescence. Potency, µM (top dose mostly 58.9 µM), inactives show at the top dose activity change, negative = inhibition, usual class: inhibitors. 390,000 compounds, 0.21% hits
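qHTS, 1536-well. 20nM enzyme, pH 7.5 HEPES/EDTA/Tween-20 buffer; 15 min compound preinc., RT. Start: 75uM H3(1-25), 70uM AcCoA, 50uM ThioGlo1. Read Ex340/Em540 at t=0 (autofluorescence flag) and t=20 min.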
ALOX12 inh: Primary qHTS assay for inhibitors of human arachidonate 12S-lipoxygenase (ALOX12): Round 2; AID 1671190, 2021; Potency, µM (top dose mostly 108 µM), without a hit: at the highest dose activity change, negative = inhibition, hits mostly inhibitors; purified 12hLO, xylenol orange hydroperoxide absorbance; 580,000 compounds, 1.1% hits
Target sequence (P18054 whole entry, looked up): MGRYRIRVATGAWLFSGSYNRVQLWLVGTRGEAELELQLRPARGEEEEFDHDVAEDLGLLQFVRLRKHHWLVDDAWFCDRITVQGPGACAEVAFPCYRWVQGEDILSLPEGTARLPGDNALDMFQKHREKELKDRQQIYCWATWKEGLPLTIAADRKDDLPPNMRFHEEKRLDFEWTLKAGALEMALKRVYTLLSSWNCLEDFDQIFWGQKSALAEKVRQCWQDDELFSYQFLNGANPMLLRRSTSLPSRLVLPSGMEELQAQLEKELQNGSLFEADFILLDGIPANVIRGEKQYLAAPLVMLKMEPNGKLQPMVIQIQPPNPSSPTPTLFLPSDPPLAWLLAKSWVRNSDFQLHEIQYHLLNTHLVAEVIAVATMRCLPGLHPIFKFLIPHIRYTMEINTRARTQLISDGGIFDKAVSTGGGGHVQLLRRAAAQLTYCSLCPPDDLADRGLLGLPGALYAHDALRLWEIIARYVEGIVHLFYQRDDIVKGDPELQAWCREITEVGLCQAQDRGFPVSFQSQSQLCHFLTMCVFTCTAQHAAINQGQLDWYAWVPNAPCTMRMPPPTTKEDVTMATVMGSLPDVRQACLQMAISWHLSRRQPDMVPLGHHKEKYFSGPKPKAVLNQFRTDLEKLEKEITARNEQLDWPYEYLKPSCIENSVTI
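Purified human 12hLO (150 nM final) in 25 mM Hepes, 0.01% Triton X-100, pH 7.0 was preincubated 15 min at room temperature with compound. Then 40 uM arachidonic acid was added, 30 min. Hydroperoxide was read by Fe-XO absorbance ratio 573/405 nm.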
VDR inhibitor: Inhibitors of the vitamin D receptor (VDR): qHTS. Vitamin D3 receptor (Homo sapiens), P11473. VDR-SRC2-3 peptide fluorescence polarization, 2 h. AID 504847, 2011. 400,000 compounds, 0.93% hits. Potency, µM, inactives show max response, negative = inhibition, hits mostly inhibitors
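Measured by FP: displacement of SRC2-3 coactivator peptide from VDR by library compounds, following a two-hour ambient incubation.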
An asterisk follows results filed as active; ? = inconclusive; nt = no result given; [ ] = another dose, or the depositor's remark. In the library only some 3% were active in any assay of this set; here they are far more common. Calls follow the shape of the dose curve; as a rule, active = well fitted curve in the direction sought with a large enough effect; inconclusive = small, poorly fitted or top-dose-only effect, or another doubt; inactive = no such curve, though single readings can be large; an effect the other way counts as inactive or inconclusive. % is scaled to controls: 0 for no effect and ±100 for the full control effect; potency is read from the fitted curve at half-maximal effect.

SMILES	PLK1 PBD inh	KAT2A inh	ALOX12 inh	VDR inhibitor
Cc1noc(C)c1CSc1nc2ccccc2n1CCc1ccccc1	?	-8%	?	79µM*
Cc1cnc(C(=O)Nc2ccc(C)c(S(=O)(=O)N(C)C)c2)cn1	24µM*	46%	-1%	?
Nc1sc2c(c1C(=O)NC1CC1)CCCC2	19µM*	-8%	?	79µM*
COc1ccc2ccc(O)c(CN(C)CC(=O)Nc3ccccc3C(F)(F)F)c2c1	11µM*	-7%	7.1µM*	?
O=C(c1ccccc1F)N1CCC(Oc2ncccc2C(=O)N2CCCCC2)C1 (stereo not drawn)	nt	nt	37%	nt
CSc1nc(O)c(C(c2ccc(OC(C)C)cc2)c2c(O)nc(SC)[nH]c2=O)c(=O)[nH]1	11µM*	nt	?	22µM*
CCOC(=O)c1sc(NC(=O)c2cc(-c3ccc(C)cc3)nc3ccccc23)c(C#N)c1C	2.7µM*	-39%	?	79µM*
O=c1cc(-c2ccccc2)[nH]n1-c1nc2ccccc2s1	21µM*	-10%	0%	-14%
COC(=O)c1sc(NC(=O)c2ccco2)nc1C	-4%	-4%	12%	-3%
c1ccc(-c2nnn(Cc3ncc(-c4ccccc4)o3)n2)cc1	nt	nt	21%	nt
CCOC(=O)Nc1ccc2c(c1)N(CCCN(C)C)c1ccccc1CC2	-2%	-17%	-21%	2%
O=C(Sc1n[nH]c(=O)[nH]c1=O)c1ccccc1	5.3µM*	nt	?	?
Cc1n[nH]c(C)c1CCCCOc1ccccc1	-25%	-9%	-10%	-11%
CCOc1cc(/C=C/C(=O)O)ccc1OCCO	27µM*	-7%	-9%	?
CN(Cc1ccco1)c1ncncc1-c1ccccc1C(F)(F)F	nt	-2%	-6%	50µM*
CCOC(=O)c1sc(=S)n(C)c1NC(=O)c1ccccc1C	6µM*	15%	?	?
COc1cccc(C2NC(=S)NC(C)=C2C(=O)c2ccccc2)c1OC (stereo not drawn)	4%	-14%	45µM*	6%
CCn1nc(C)cc1C(=O)Sc1ccc(Cl)cc1Cl	19µM*	-1%	0%	79µM*
Cc1cc(C)cc(C(=O)N2CCCN(c3cc(-c4ccc(Cl)cc4)[nH]n3)CC2)c1	nt	nt	32%	nt
CCCCCOc1ccc(NS(C)(=O)=O)cc1	-2%	-2%	9%	0%
O=C(O)c1cc(N2N=C(C(F)(F)F)/C(=C/C=C/c3ccco3)C2=O)ccc1Cl	0.53µM*	7.9µM*	5.6µM*	?
CCOc1cc(C2NC(=O)NC(C)=C2C(=O)OCC(F)(F)F)ccc1O (stereo not drawn)	nt	nt	-26%	nt
COc1ccc(-c2cn(-c3ccccc3)c(=S)[nH]2)cc1OC	21µM*	2%	?	0%
COc1cccc(Oc2c(C)oc3cc(OC(=O)N4CCOCC4)ccc3c2=O)c1	nt	nt	-3%	nt
Nc1nc2cc(S(=O)(=O)NC3=NCCCCC3)ccc2s1	21µM*	-13%	15%	?
SMILES	PLK1 PBD inh	KAT2A inh	ALOX12 inh	VDR inhibitor
O=C(COC(=O)c1cc([N+](=O)[O-])ccc1Cl)c1cc2ccccc2o1	nt	nt	40µM*	nt
O=C(COc1ccccc1[N+](=O)[O-])OCC(=O)c1ccc(Br)s1	-11%	-16%	45µM*	-1%
Cc1nnc(SCC2=C(C(=O)O)N3C(=O)C(NC(=O)COc4ccccc4)C3SC2)s1 (stereo not drawn)	19µM*	-1%	?	?
COc1ccc(OCCOC(=O)c2cc(=O)c3cc(Cl)ccc3o2)cc1	nt	nt	-7%	nt
Cc1cc2cc(CNC(=S)Nc3ccc(OC(F)(F)F)cc3)ccc2n1C	2%	2%	40µM*	-6%
CCOC(=O)c1c(SCCN2CCCC2)n(-c2ccccc2)c(=S)n(-c2ccccc2)c1=O	-27%	nt	-13%	71µM*
O=C(Cc1cccs1)NC1CCCc2c1[nH]c1c(Cl)cccc21 (stereo not drawn)	nt	nt	3%	nt
O=C1C(=O)c2ccccc2C(O)=C1c1cccc([N+](=O)[O-])c1	27µM*	-2%	?	-16%
CCOC(=O)c1c(NC(=O)C2C3C=CC(C3)C2C(=O)O)sc2c1CC(C)CC2 (stereo not drawn)	-16%	1%	0%	-17%
CC(C)c1cccc(NC(=O)c2cccc(CS(C)=O)c2)c1 (stereo not drawn)	nt	nt	16%	nt
CC(=O)NC1(C)CCN(Cc2ccccc2-c2ccccc2Oc2ccccc2)C1 (stereo not drawn)	nt	nt	35µM*	nt
CCCC[C@@H](C)/C=C(C)/C=C(\C)C(=O)NC1=C[C@@](O)(/C=C/C=C/C=C/C(=O)NC2=C(O)CCC2=O)[C@@H]2O[C@@H]2C1=O	nt	?	nt	2.2µM*
CN(C)C[C@@H]1CN(c2ncccn2)C[C@H]1NS(=O)(=O)Cc1ccc(F)cc1	nt	nt	41%	nt
CCC1=NN2C(=N)/C(=C/c3ccc(OS(=O)(=O)c4ccc(C)cc4)c(OC)c3)C(=O)N=C2S1	15µM*	-15%	10%	-12%
N#C/C(=C\c1ccc(O)c(Br)c1)c1nc2ccccc2[nH]1	nt	nt	-7%	nt
S=c1[nH]nc(COc2ccccc2)n1/N=C/c1cccc(Cl)c1Cl	?	-7%	?	-4%
CCOC(=O)c1c(NC(=O)c2cc(-c3ccccc3OC)on2)sc(C)c1C	nt	-10%	0%	79µM*
C[S+](=O)([O-])c1cccc(-c2nccc3c(=O)cc(N4CCOCC4)oc23)c1	nt	nt	56µM*	nt
Cc1ccc(C2=NN(C(=O)Cn3nnc(-c4ccc(C(N)=O)cc4)n3)C(c3ccco3)C2)cc1 (stereo not drawn)	nt	nt	28µM*	nt
O=c1cc(-c2ccccc2)[nH]n1-c1ccccc1	6%	nt	-18%	6%
O=c1[nH]c2ccc(NCc3ccc(-c4cccc(Cl)c4)o3)cc2[nH]1	nt	-7%	?	-6%
CCOC(=O)c1cc2n(n1)CC(C)(C(=O)NC1CCCC1)N(CCc1cccs1)C2=O (stereo not drawn)	nt	nt	-11%	nt
O=C1CC(c2ccccc2)CC(O)=C1C=Nc1ccccc1O (stereo not drawn)	1%	3%	5%	5%
Cc1nnc(SCC(=O)NC(=O)NC(C)(C)C)n1N	27µM*	-5%	0%	-18%
Cn1ncc2c(=S)[nH]c(=S)[nH]c21	27µM*	nt	?	nt
CC(=O)Nc1ccc(NC(=O)CCc2ncc(-c3ccc(F)cc3F)o2)cc1	nt	nt	-3%	nt
CCN(Cc1ccccc1)C(=O)CSc1nc(C2CC2)nc2ccccc12	nt	nt	8%	nt
O=C(c1ccc(Cl)c(Cl)c1)N1CCC(=O)N(C(CO)Cc2ccccc2)CC1 (stereo not drawn)	27µM*	nt	-1%	?
Cc1cccc(N2CC(C(=O)N(C)Cc3cnn(C)c3)CC2=O)c1C (stereo not drawn)	nt	nt	56%	nt
NS(=O)(=O)c1ccc(-c2ccc(/C=C3\C(=O)Nc4ccccc43)o2)cc1	nt	-10%	nt	nt
